HP1b binding inh: HP1-beta chromodomain-methylated histone interaction inhibition; 390,000 compounds, 0.56% hits; Potency, µM (titrated, usually from 114 µM), for inactives: top-dose activity change, negative = inhibition, hits mostly inhibitors; P83916; AlphaScreen HP1-beta / biotin-H3K9me3 peptide binding; also: nearly all actives have a fitted effect of over 70% in size
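HP1-beta protein (50 nM final) preincubated 30 min at room temperature with biotinylated H3(1-18)K9me3 peptide (50 nM) in PBS pH 7.4, 0.01% Tween-20, then compound added for 30 min. AlphaScreen streptavidin donor/nickel chelate acceptor beads (10 ug/mL final), 30 min dark, luminescence read.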
JMJD2A Tudor: JMJD2A Tudor domain (human) inhibition; 390,000 compounds, 4.4% hits; AlphaScreen JMJD2A-Tudor / H3K4me3 peptide binding; AID 504339; O75164; Potency, µM (series often up to 114 µM), without a hit: top-dose activity change, negative = inhibition, actives largely listed as inhibitors; also: % is scaled to controls: 0 for no effect and ±100 for the full control effect; nearly all actives have a fitted effect of over 50% in size
BAZ2B inh: BAZ2B (human) inhibition. Q9UIF8. AlphaScreen BAZ2B-H3K14Ac peptide displacement. Potency, µM (doses to about 114 µM), for the others: at the highest dose activity change, negative = inhibition, most hits filed as inhibitors. 360,000 compounds, 4.4% hits; also: % is scaled to controls: 0 for no effect and ±100 for the full control effect; nearly all actives have a fitted effect of over 60% in size
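AlphaScreen displacement of biotin-H3(5-23)K14Ac peptide (50 nM final) from BAZ2B (50 nM final) in PBS pH 7.4, 0.01% Tween-20; complex preformed 30 min RT, then compounds (top 110 uM) 30 min RT, beads 20 min dark.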
L3MBTL1 block: inhibitors of human L3MBTL1 | Q9Y468 | AlphaScreen L3MBTL1–H3K9me1 peptide binding | Potency, µM (series often up to 57.1 µM), inactives show top-dose activity, negative = inhibition, most hits filed as inhibitors | 230,000 compounds, 0.66% hits | AID 485360; also: % is scaled to controls: 0 for no effect and ±100 for the full control effect; nearly all actives have a fitted effect of over 60% in size
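Read-out is AlphaScreen signal from streptavidin donor and nickel chelate acceptor beads (10 ug/mL final each) bridging L3MBTL1 (50 nM) and biotinylated K9-monomethylated H3(1-15) peptide (75 nM), after 30 min compound exposure at room temperature.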
Sfp inh: blocks B. subtilis Sfp PPTase activity. Q9F4F7. Biochemical Sfp PPTase activity, qHTS. Potency, µM, without a hit: largest response in the series, negative = inhibition, hits mostly inhibitors. 310,000 compounds, 3.5% hits;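 also: the enzyme is Sfp with the accession as filed and its product quenches rhodamine fluorescence; 0% = enzyme reaction without inhibitor and -100% = no enzyme wells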
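Buffer: 50 mM Hepes-Na pH 7.6, 10 mM MgCl2, 0.01% Nonidet P-40, 0.01% BSA. Enzyme 15 nM, pre-exposed to compound 15 min; substrates then added and fluorescence change tracked over 30 min.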
G9a inh: inhibitors of human histone lysine methyltransferase G9a | G9a H3K9 monomethylation, AlphaScreen, 2 h | Potency, µM (series often up to 102 µM), without a hit: top-dose activity, negative = inhibition, usual class: inhibitors | 350,000 compounds, 8.8% hits; also: % is scaled to controls: 0 for no effect and ±100 for the full control effect; nearly all actives have a fitted effect of over 75% in size
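Using a bead-based AlphaScreen, monomethylated H3K9 product from 2 h room-temperature reactions (G9a 20 nM, peptide 500 nM, SAM 20 uM) was detected with 0.5 ug/mL rabbit anti-H3K9me1 antibody.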
Numbers without * were called inactive; [ ] = remark or other dose. Most compounds without a hit are left out; they make up all but 12% or so of the library. Calls follow the shape of the dose curve; as a rule, active = well fitted curve in the direction sought with a large enough effect; inconclusive = small, poorly fitted or top-dose-only effect, or another doubt; inactive = no such curve, though single readings can be large; an effect the other way counts as inactive or inconclusive. Potency is read from the fitted curve at half-maximal effect.

Results for O=C1NN(c2ccccc2)C(=O)/C1=C\c1coc2ccc(O)cc2c1=O ?
HP1b binding inh: -9.0%; JMJD2A Tudor: -27.4%; BAZ2B inh: -37.0%; Sfp inh: 79.4µM*; G9a inh: 14.1%[12.7 µM]

Results for COc1ccc(Cc2nnc(NS(=O)(=O)c3ccc(Cl)cc3)s2)cc1OC ?
HP1b binding inh: -7.6%; JMJD2A Tudor: -17.5%; BAZ2B inh: inconclusive; L3MBTL1 block: -0.6%; Sfp inh: -17.8%; G9a inh: 31.6µM*

What do the screens show for `CCOC(=O)Cc1nnc(NC(=O)C2CCCCC2)s1`?
HP1b binding inh: 41.9%; JMJD2A Tudor: 9.6%; BAZ2B inh: -27.2%; L3MBTL1 block: -0.5%; Sfp inh: 18.0%; G9a inh: -1.8%

What do the screens show for `Cc1cnc(N2C(=O)c3ccc([N+](=O)[O-])cc3C2=O)s1`?
HP1b binding inh: -2.8%; JMJD2A Tudor: inconclusive; BAZ2B inh: -19.9%; L3MBTL1 block: -1.3%; Sfp inh: -3.6%; G9a inh: 56.2µM*

How did COc1ccc(-c2c3c(=O)n(C)c(=O)n(C)c3cn2-c2ccc(O)cc2)cc1 do in these assays?
HP1b binding inh: inconclusive; JMJD2A Tudor: -32.4%; BAZ2B inh: 79.4µM*; L3MBTL1 block: 2.1%; Sfp inh: -6.0%; G9a inh: -5.5%[12.7 µM]

Results for COc1ccc(OC)c(NC(=O)c2oc3c(c2C)-c2nn(Cc4ccc(Cl)cc4)cc2CC3)c1 ?
HP1b binding inh: 60.7%; JMJD2A Tudor: -20.7%; BAZ2B inh: 18.4%; G9a inh: 9.5%[59 µM]

What do the screens show for `CCCSc1nc(O)c(C(c2ccc(OC)c(O)c2)c2c(O)nc(SCCC)n(C)c2=O)c(=O)n1C`?
HP1b binding inh: 13.8%; JMJD2A Tudor: -10.1%; BAZ2B inh: -8.3%; L3MBTL1 block: 2.2%; Sfp inh: inconclusive; G9a inh: 10µM*

How did Cc1ccc(OCCCCN(C)Cc2ccccc2)c(Br)c1 do in these assays?
HP1b binding inh: inconclusive; JMJD2A Tudor: inconclusive; BAZ2B inh: -37.1%; L3MBTL1 block: 11.3%; Sfp inh: -1.6%; G9a inh: 11.2µM*

Results for COc1cc(C2c3[nH]c4ccccc4c3CC3C(=O)N4C(Cc5c([nH]c6ccccc56)C4c4cc(OC)c(OC)c(OC)c4)C(=O)N32)cc(OC)c1OC (stereo not drawn) ?
Sfp inh: -0.6%

How did CC/C=C\C[C@H]1C(=O)CC[C@@H]1CC(=O)O do in these assays?
Sfp inh: 7.7%

Results for CCn1c2ccccc2c2nnc(SCC(=O)NC3CCS(=O)(=O)C3)nc21 (stereo not drawn) ?
HP1b binding inh: 23.8%; JMJD2A Tudor: -13.9%; BAZ2B inh: -30.6%; L3MBTL1 block: -13.9%; Sfp inh: -4.8%; G9a inh: 39.8µM*

What do the screens show for `CCOC(=O)COc1ccc(CC)cc1C(=O)c1ccn2nc(-c3ccc(Cl)cc3)cc2n1`?
HP1b binding inh: 7.7%; JMJD2A Tudor: -15.7%; BAZ2B inh: -2.4%; G9a inh: -3.4%[59 µM]

Results for CCSc1cc(N2CCCC2)nc(-c2ccc(Cl)cc2)n1 ?
HP1b binding inh: 199.1%; JMJD2A Tudor: 17.1%; BAZ2B inh: 7.5%; L3MBTL1 block: -7.9%; G9a inh: -10.1%[0.501 µM]

How did FC(F)Oc1ccc(/C=N/c2c(-c3ccc(OC(F)F)cc3)nc3n2CCS3)cc1 do in these assays?
HP1b binding inh: inconclusive; JMJD2A Tudor: 50.1µM*; BAZ2B inh: inconclusive; L3MBTL1 block: -1.5%; Sfp inh: 6.3%; G9a inh: inconclusive

Results for O=c1oc2ccccc2cc1-c1cn2cc(Cc3ccccc3F)sc2n1 ?
HP1b binding inh: 29.5%; JMJD2A Tudor: 4.5%; BAZ2B inh: -0.1%; G9a inh: 17.5%[59 µM]

Results for CC(C)(C)c1cc[n+](-c2[nH]c(=O)sc2/C=N/NC(=O)c2ccccc2[O-])cc1 ?
HP1b binding inh: 9.3%; JMJD2A Tudor: -26.4%; BAZ2B inh: -12.5%; Sfp inh: -1.4%; G9a inh: 79.4µM*

Screening results deposited in PubChem BioAssay by National Center for Advancing Translational Sciences (NCATS).
